Measured values: PubChem BioAssay AID651664 (NMMLSC, 2012)
Out of some 1,800 compounds screened, fewer than 10 were called active.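 Rule for the calls: active = inhibition of granule release above a set limit; inactive = the rest.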 A selection follows.

Test: inhibitors of lytic granule exocytosis, flow cytometry, TALL-104 cells, validation set (AID 651664)
Settings: TALL-104 LAMP-1 externalization, at 15.2 µM, active compounds read high, stimulated with thapsigargin and PMA

Compound | inhibition
CCC(C)NC(=O)CSc1nnc(-c2cc(-c3cccs3)nc3ccccc23)o1 (stereo not drawn) | -1.3% (inactive)
CN1CC(=O)NC1=NC(=O)c1ccc(Cl)c(S(=O)(=O)N2CCCCCC2)c1 | -1.1% (inactive)
O=C1C=C(N2CCN(C(=O)c3ccccc3)CC2)C2(CCCCC2)O1 | -4.4% (inactive)
COC(=O)CSc1ncnc2c1cnn2Cc1ccccc1 | -0.5% (inactive)
COc1ccc(N/N=C(/N=Nc2nc(C)cc(=O)[nH]2)c2ccccc2)cc1 | 3.7% (inactive)
Cc1nn(C)cc1CNC(=O)CCC(=O)O | 5.3% (inactive)
[O-]C1=N/[N+](=C/c2ccccc2Cl)CC1 | -2.2% (inactive)
COc1ccc(/C(O)=C2/C(=O)C(=O)N(CCCN(C)C)C2c2ccc(Cl)cc2)cc1OC (stereo not drawn) | 6.2% (inactive)
CC(=O)C(C)Oc1ncn(-c2ccccc2)n1 (stereo not drawn) | -3% (inactive)
CCc1ccc2c(c1)c(N=NC1=NC(=O)CS1)c(O)n2CC | -0.4% (inactive)
CC(C)(C)NC(=O)Cc1ccc(S(=O)(=O)N2CCCC2)s1 | -1.8% (inactive)
COc1ccc(NC(=O)CSc2c(C)nn(-c3nnc(C)c(=O)[nH]3)c2C)cc1 | 0.5% (inactive)
O=C(CSc1nnc(-c2cccs2)n1-c1ccccc1)Nc1ccccc1 | 22.8% (inactive)
Clc1ccc(/C=N/NC(=Nc2ccccc2)c2ccccn2)c(Cl)c1 | 1.5% (inactive)
COc1ccc(-c2sc(NC(=O)c3ccc(C)cc3)nc2-c2ccc([N+](=O)[O-])cc2)cc1 | 0.2% (inactive)
Cn1c(Cl)c(C(=O)Nc2ccccc2)c2ccccc21 | -1.3% (inactive)
Fc1cc2nc(-c3ccncc3)[nH]c2cc1F | -0.1% (inactive)
COC(=O)c1ccc(N2C(=O)CC(N(C)CCc3ccc(OC)c(OC)c3)C2=O)cc1 (stereo not drawn) | 66% (active)
Nc1nc(CSc2nc3ccccc3s2)nc(N2CCCCC2)n1 | 3.2% (inactive)
Nc1ncnc2nc(SCc3ccc(Cl)cc3Cl)[nH]c12 | 6.3% (inactive)
COc1ccc(C(C)=O)cc1CN1C(=O)NC2(CCCCC2)C1=O | -0.4% (inactive)
O=c1[nH]n(-c2ncnc3c2cnn3-c2ccccc2)c(=O)c2ccccc12 | -0.6% (inactive)

Compound | inhibition
Cc1noc(NS(=O)(=O)c2ccc(NC(=O)Nc3ccc(Cl)c(Cl)c3)cc2)c1C | 0% (inactive)
CCOc1ccccc1NC(=O)c1ccc(S(=O)(=O)N2CCOCC2)cc1 | -1.3% (inactive)
COc1ccccc1N(C(=O)c1ccco1)C(C(=O)NC1CCCC1)c1cccnc1 (stereo not drawn) | -0.8% (inactive)
O=C(/C=C/Nc1cccc(C(F)(F)F)c1)c1ccc(Oc2ncccn2)cc1 | -1% (inactive)
CN=C(NC)SC1CC(=O)N(c2ccccc2)C1=O (stereo not drawn) | 3.9% (inactive)
CCOC(=O)c1sc2nc(CC(=O)OC)nc(NCCN3CCOCC3)c2c1C | -2.4% (inactive)
COc1cccc(C(C(=O)NCc2ccco2)N(Cc2ccco2)C(=O)Cn2nnc3ccccc32)c1 (stereo not drawn) | -3.7% (inactive)
O=C1c2ccccc2NC(c2cnc3ccccc3n2)N1O (stereo not drawn) | -0.6% (inactive)
COc1cc(CC(=O)OCC(=O)c2ccc3c(c2)OCCO3)cc(OC)c1OC | 0.6% (inactive)
COc1ccc(-c2cn[nH]c2N)cc1OC | 2.5% (inactive)
CCOC(=O)C1CCN(C(=O)CN(c2cc(OC)ccc2OC)S(=O)(=O)c2ccccc2)CC1 | -2.6% (inactive)
C=CCn1c(-c2cccs2)nc2nc3ccccc3nc21 | -2.3% (inactive)
Cc1cnc(NC(=O)c2ccc3c(c2)C(=O)N(Cc2ccco2)C3=O)s1 | -1.3% (inactive)
COc1ccc2c(c1OC)C(=O)N(c1cccc(C)c1)C2=O | 1.1% (inactive)
O=C1CCC(=O)N1c1nc2nc(-c3ccccc3)cc(=O)n2[nH]1 | -1.6% (inactive)
COc1cccc2cc(C(=O)Nc3cccc(C)n3)c(=O)oc12 | 4.9% (inactive)
CCCS(=O)(=O)N1CCCC(C(=O)NCCN(Cc2ccccc2)C(C)C)C1 (stereo not drawn) | -0.7% (inactive)
Cc1nc2cc(S(=O)(=O)N3CCC(C(=O)O)CC3)ccc2n1C1CCCC1 | -3.7% (inactive)
O=C(c1ccccc1)N(CCN1CCOCC1)C1(C(=O)Nc2ccccc2)CCCCC1 | 5.2% (inactive)
O=S(=O)(CCc1nc2ccccc2o1)c1ccc(Cl)c(Cl)c1 | -2.2% (inactive)
O=c1[nH]c(CO)nc2c1oc1ccccc12 | -3.5% (inactive)
